SMILES strings stand for the structures. “And” between values parts separate entries of the source, which are not always exact repeats. Equal values may be shown once. Results filed as inconclusive are left out. The source holds several records for some structures; these can differ, active in one and inactive in another. The source made the active and inactive calls. Unless noted, the call rests on the fitted dose curve; in most records, active means well fitted curve in the direction sought with a large enough effect in the repeat runs; inconclusive means weak or mixed curves; inactive means no such curve, though single readings can be large; an effect the other way counts as inactive or inconclusive.

Test [1] in a line: A CellTox Green Cytotoxicity Assay to monitor cytotoxicity in HEK293 cells - 32 hour (AID 1224881). Further: nearly all actives have a fitted effect of over 40% in size. Further: potency means the concentration at half of the fitted maximal effect. An outline of the steps:
(§1)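 HEK293 cells, 600/well, were preincubated 5 hours and then exposed to compounds at 37 C for up to 40 hours. A cell-impermeant cyanine dye staining dead-cell DNA was read by fluorescence at 0, 8, 16, 24, 32 and 40 h time points.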

A short description of test [2]: A CellTox Green Cytotoxicity Assay to monitor cytotoxicity in HepG2 cells - 0 hour (AID 1224882). Further: nearly all actives have a fitted effect of over 35% in size. An outline of the steps: (§2)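 HepG2 cells, 600/well, preincubated 5 h with CellTox Green dye, then exposed to Tox21 compounds in DMSO at 37 C for up to 40 h. Dead-cell DNA fluorescence read at the indicated time point.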
Test [3] is described as follows: A CellTox Green Cytotoxicity Assay to monitor cytotoxicity in HEK293 cells - 8 hour (AID 1224884). Further: nearly all actives have a fitted effect of over 35% in size. Further: potency means the concentration at half of the fitted maximal effect. An outline of the steps:
as §1

A short description of test [4]: qHTS RealTime-Glo MT Cell Viability Assay in HepG2 cells - 16 hour (AID 1224885). Further: nearly all actives have a fitted effect of over 50% in size. An outline of the steps:
(§3)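 Real-time, nonlytic viability: 600 HepG2 cells/well mixed with NanoLuc enzyme plus prosubstrate; 5 h settle, compound (DMSO) added by pintool; luminescence monitored over 40 h at 37 C.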
On the technique in general: In qHTS, concentration-response curves come from the screen itself.

The nature of test [5]: qHTS RealTime-Glo MT Cell Viability Assay in HEK293 cells - 24 hour (AID 1224886). Further: nearly all actives have a fitted effect of over 50% in size. Further: potency means the concentration at half of the fitted maximal effect. An outline of the steps:
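Cells + reagent dispensed (600 cells/well, HEK293) → 5 h at 37 C/5% CO2 → 23 nL compound in DMSO pinned → 40 h at 37 C → luminescence read at 0, 8, 16, 24, 32, 40 h.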

Test [6] in a line: qHTS RealTime-Glo MT Cell Viability Assay in HEK293 cells - 8 hour (AID 1224887). Further: nearly all actives have a fitted effect of over 50% in size. Further: potency means the concentration at half of the fitted maximal effect. An outline of the steps: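 600 cells/well were plated with the nonlytic NanoLuc/prosubstrate reagent, pre-incubated 5 h, then given 23 nL of compound in DMSO. Incubation at 37 C for 40 h, with luminescence from viable-cell-reduced substrate read repeatedly from 0 h.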
The nature of test [7]: A CellTox Green Cytotoxicity Assay to monitor cytotoxicity in HEK293 cells - 16 hour (AID 1224888). Further: nearly all actives have a fitted effect of over 35% in size. An outline of the steps: as §1
A short description of test [8]: qHTS RealTime-Glo MT Cell Viability Assay in HepG2 cells - 0 hour (AID 1224889). Further: nearly all actives have a fitted effect of over 50% in size. An outline of the steps:
as §3

The nature of test [9]: A CellTox Green Cytotoxicity Assay to monitor cytotoxicity in HepG2 cells - 8 hour (AID 1224890). Further: nearly all actives have a fitted effect of over 45% in size. An outline of the steps:
as §2

The nature of test [10]: qHTS assay to identify small molecule antagonists of the estrogen receptor alpha (ER-alpha) signaling pathway using the BG1 cell line in the presence of 0.1 nM 17-beta-estradiol - cell viability counter screen (AID 1259241). Further: nearly all actives have a fitted effect of over 40% in size. An outline of the steps: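 VM7Luc4E2, 4,000 cells/well, phenol red-free medium + 10% charcoal-stripped FBS; 24 hr plating; cpd + 0.1 nM E2 final, 22 hr 37C/5% CO2; CellTiter-Fluor 30 min, fluorescence.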

The nature of test [11]: qHTS assay to identify small molecule antagonists of the androgen receptor (AR) signaling pathway using the MDA cell line in the presence of 0.5 nM R1881 - cell viability counter screen (AID 1259242). Further: nearly all actives have a fitted effect of over 45% in size. An outline of the steps: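 MDA-kb2 cells (MMTV-luciferase, AR/GR responsive) were treated with compounds plus 0.5 nM R1881 (final) for 16 hr at 37C, 0% CO2. Viability was then read in the same wells as live-cell protease fluorescence (CellTiter-Fluor, 30 min).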

Test [12] is described as follows: qHTS assay to identify small molecule HDAC inhibitors (AID 1259364). Further: top concentration of the series differs between compounds; nearly all actives have a fitted effect of over 45% in size. An outline of the steps: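 Wild-type HCT-116 cells, plated overnight at 37 C, exposed to compounds 2 hr at 37 C; luminogenic HDAC-Glo substrate then added 30 min at room temperature. Luminescence reports relative endogenous class I/II HDAC activity.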
The nature of test [13]: qHTS assay to identify small molecule HDAC inhibitors - cell viability counter screen (AID 1259365). An outline of the steps:
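Luminescence from CellTiter-Glo, developed 30min at room temperature, reports viability of wild-type HCT-116 cells treated 2hr with compounds at 37 C and 5% CO2 after overnight plating.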

Test [14] in a line: qHTS assay to identify small molecule agonists of the sonic hedgehog signaling (Shh) pathway - cell viability counter screen (AID 1259366). Further: nearly all actives have a fitted effect of over 50% in size. An outline of the steps: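 Cytotoxicity counter screen run in the same wells as the Shh reporter assay. NIH/3T3 cells carrying a Gli1 response element–driven luciferase were treated with DMSO-dissolved compounds for 24hr, and live-cell protease activity was measured with CellTiter-Fluor.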

A short description of test [15]: qHTS assay to identify small molecule antagonists of the sonic hedgehog signaling (Shh) pathway - cell viability counter screen (AID 1259367). Further: nearly all actives have a fitted effect of over 55% in size. Further: potency means the concentration at half of the fitted maximal effect. An outline of the steps: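 Seed 3T3 Gli1-Luc cells at 2,000 per well; incubate 4 hr; add compound in DMSO, then conditioned medium; incubate at 37C with 5% CO2; add CellTiter-Fluor after 23 hr; read fluorescence 1 hr later.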

A short description of test [16]: qHTS assay to identify small molecule agonists of the sonic hedgehog signaling (Shh) pathway (AID 1259368; calls by dose curve;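 further: NIH/3T3-derived 3T3Gli1-Luc cells carrying a stable Gli1-driven firefly luciferase reporter; series mostly up to about 92 µM; nearly all actives have a fitted effect of over 15% in size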). An outline of the steps:
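NIH/3T3-derived 3T3Gli1-Luc cells with stably integrated Gli1-driven firefly luciferase, 2,000 cells/well, compounds added after 4 hr. Incubated 24 hr at 37C, 5% CO2; luminescence read after 30 min with luciferase reagent at room temperature.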

The nature of test [17]: qHTS assay to identify small molecule phospholipidosis (PLD) inducers (AID 1259344; active means well fitted curve in the direction sought with a large enough effect; an effect the other way counts as inactive or inconclusive). An outline of the steps:
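Quantitative HTS in HepG2: compound plus LipidTOX Red dye for 24 h, paraformaldehyde fixation with Hoechst 33342, widefield high-content imaging; amiodarone as positive and DMSO as negative control.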

A short description of test [18]: qHTS assay to identify small molecule antagonists of the sonic hedgehog signaling (Shh) pathway (AID 1259369; calls by dose curve; further: nearly all actives have a fitted effect of over 45% in size; further: potency means the concentration at half of the fitted maximal effect). An outline of the steps:
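NIH/3T3-derived Gli1-Luc reporter cells plated 4 h, dosed with compound, then stimulated with conditioned medium for 24 h at 37 C. Firefly luciferase luminescence read after 30 min with detection reagent at room temperature.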

Test [19] deals with Estrogen receptor (Homo sapiens) (UniProt P03372). In words: qHTS assay to identify small molecule antagonists of the estrogen receptor alpha (ER-alpha) signaling pathway using the BG1 cell line in the presence of 0.1 nM 17-beta-estradiol (AID 1259244). Further: nearly all actives have a fitted effect of over 50% in size. An outline of the steps: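 VM7Luc4E2 cells (endogenous full-length ER-alpha, 4×ERE-luciferase), kept 5 days in phenol red-free, charcoal-stripped FBS medium; 4,000 cells/well. Compounds added with 0.1 nM (final) 17beta-estradiol, 22 hr at 37C; luminescence read with ONE-Glo after 30 min.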
Sequence of Estrogen receptor (Homo sapiens) (P03372 whole entry, looked up): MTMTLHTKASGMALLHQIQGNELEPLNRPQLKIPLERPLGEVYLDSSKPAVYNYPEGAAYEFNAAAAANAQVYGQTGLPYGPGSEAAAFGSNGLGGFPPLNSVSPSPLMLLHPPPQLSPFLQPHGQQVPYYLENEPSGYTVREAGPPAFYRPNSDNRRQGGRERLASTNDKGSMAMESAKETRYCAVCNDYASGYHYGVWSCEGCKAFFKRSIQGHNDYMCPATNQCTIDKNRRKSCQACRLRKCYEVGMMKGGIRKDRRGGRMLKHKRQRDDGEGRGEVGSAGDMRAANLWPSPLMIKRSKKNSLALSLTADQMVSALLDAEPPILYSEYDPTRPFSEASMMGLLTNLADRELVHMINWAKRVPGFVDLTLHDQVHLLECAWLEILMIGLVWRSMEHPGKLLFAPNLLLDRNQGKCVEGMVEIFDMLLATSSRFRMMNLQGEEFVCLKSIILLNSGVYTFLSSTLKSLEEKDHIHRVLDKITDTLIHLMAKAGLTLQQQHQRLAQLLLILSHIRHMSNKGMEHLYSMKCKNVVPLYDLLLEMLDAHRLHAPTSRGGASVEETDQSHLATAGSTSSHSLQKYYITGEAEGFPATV

On to `O=C(CCl)c1ccccc1`, for which the Potency result in test [1] was “inactive and 54.9 µM (active)”; in [5], “inactive and 49 µM (active)”. Besides, the Potency result in test [2], in test [3], in [4], in test [6], in [7] and in [8] was “inactive” throughout. For the same molecule, the Potency entry in [9], in [10], in test [11], in test [12], in [14] and in [15] was “inactive” in each case. For the same molecule, in test [16], the Potency entry is “inactive”. For the same molecule, the result in [13] was inactive.
Take `ClC1C(Cl)C(Cl)C(Cl)C(Cl)C1Cl` (centres undefined): the Potency result in test [2], in [4], in test [8], in [9], in test [10] and in test [11] was “inactive” throughout. Moreover, the Potency entry in test [12], in test [14], in test [15], in test [16] and in [18] was “inactive” throughout. Besides, the Potency result in test [3] was “inactive and 43.6 µM (active)”; in test [5], “inactive and 49 µM (active)”; in test [6] it was “inactive and 49 µM (active)”. Further, the outcome in test [17] and in test [13] was inactive.
Turning to `NNC(=S)NN`, the Potency result in [1], in [2], in [3], in [4], in test [5] and in test [6] was “inactive” each time. In addition, the Potency result in test [7], in test [8], in test [9], in test [10], in [11] and in test [19] was “inactive” each time. For the same molecule, the Potency result in test [15] and in [16] was “inactive” each time. For the same molecule, in [13], the molecule was classed as inactive. The Potency in [18] is 28.1 µM (active) and 24.3 µM (active).
Take `O=C(O)CC[N+](=O)[O-]`: the Potency result in [1], in test [2], in [3], in test [4], in test [5] and in test [6] was “inactive” in each case. Further, the Potency result in test [7], in [8], in [9], in test [10], in test [11] and in test [12] was “inactive” throughout. Further, the Potency result in test [14], in [15], in test [16] and in test [18] was “inactive” throughout. In [13], the call was inactive.
For `CCN(CC)C(=O)SCc1ccc(Cl)cc1`, the Potency result in test [1], in [2], in test [3], in [4], in test [5] and in [6] was “inactive” in each case. Besides, the Potency entry in [7], in test [8], in test [9], in test [10], in [11] and in test [19] was “inactive” each time. Moreover, the Potency entry in test [12], in [14], in [15], in [16] and in test [18] was “inactive” each time. Further, in [13], the molecule was classed as inactive.
As to `CN(C)c1ccc(C(=O)c2ccc(N(C)C)cc2)cc1`, the Potency entry in test [1], in [2], in test [3], in [4], in [6] and in test [7] was “inactive” throughout. Further, the Potency entry in test [8], in test [9], in [10], in test [11], in test [14] and in [16] was “inactive” throughout. For the same molecule, the molecule was called inactive in test [13]. For the same molecule, the Potency result in [15] is “inactive and 21.7 µM (active)”; in test [18] it was “inactive and 24.3 µM (active)”.
As to `CC(O)CCO` (centres undefined), the Potency result in test [1], in [2], in [3], in [4], in test [5] and in [6] was “inactive” each time. Moreover, the Potency result in test [7], in test [8], in [9], in test [10], in [12] and in test [14] was “inactive” throughout. Besides, the Potency entry in test [15], in test [16] and in [18] was “inactive” each time. For the same molecule, in test [13], the molecule was called inactive.
